From PubChem BioAssay

Assay: NFkB reporter suppression in cystic fibrosis bronchial cells – cell-based, uHTS hits, panel, cytotoxicity readout, dose response (AID 624344)
Conditions: CF bronchial epithelial cells, PAF-induced NFkB reporter inhibition, with PAF, run 1; at 79 µM (top of the series) unless noted

Row | Structure (SMILES) | inhibition [%]
1 | O=C(O)/C=C/c1ccc2c(-c3ccccc3)onc2c1 | 113
2 | Cc1ccc2c(c1)C(=O)C(=O)N2Cc1ccc(Br)cc1 | 106
3 | O=C(NNc1ccccc1Br)C(O)(c1cccc(C(F)(F)F)c1)c1cccc(C(F)(F)F)c1 | 103
4 | Cn1c(Sc2ccc(Cl)cc2)c(C=O)c2ccccc21 | 119
5 | COCCNc1nc(Oc2cncc(Cl)c2)c2sccc2n1 | 100
6 | COc1ccc(OC)c(-c2nnc3n2N=C(c2ccc(OC)c(OC4CCOC4)c2)CS3)c1 (stereo not given) | 103
7 | Brc1ccc2ncnc(NCc3ccccc3)c2c1 | 108
8 | Cc1c([N+](=O)[O-])c2ccc(O)cc2n1-c1ccccc1 | 109
9 | Cc1ccc(CCC(=O)Nc2ncc(Cc3cccc(Cl)c3Cl)s2)o1 | 101
10 | CC(=O)Oc1ccc(N(C(C)=O)S(=O)(=O)c2ccc(Cl)cc2)c2ccccc12 | 99.9
11 | CC(C)CNC(=O)c1coc(=O)c(Br)c1 | 86
12 | CC(=O)Oc1c(Br)cc(N(C(C)=O)S(=O)(=O)c2ccccc2)c2ccccc12 | 72.3
13 | COC(=O)N1C(=O)[C@@](c2ccc(OC)cc2)(C(C)C)N1C(=O)OC | 101
14 | COc1ccc(-c2oc3ccc(-c4ccc5c(c4)OCO5)cc3c2C#CC2(O)CCCCC2)cc1 | 101
15 | COCCN1Cc2cccc(C(=O)Nc3cccc(-c4nc5ccccc5[nH]4)c3)c2C1=O | 95.8
16 | CC(C)(C)c1nc(NC(=O)Nc2ccccc2)sc1Br | 107
17 | CC(C)c1ccccc1NC(=O)COC(=O)c1c2c(nc3ccccc13)CCN(Cc1ccccc1)C2 | 76.4
18 | CC[C@H](CO)Nc1nc(Nc2cccc(Cl)c2)c2ncn(C(C)C)c2n1 | 106
19 | CCCCN(c1ccccc1)c1ncnc(N)c1[N+](=O)[O-] | 97.4
20 | O=C(Nc1ccc(Oc2ccc(NC(=O)Nc3ccc([N+](=O)[O-])cc3)cc2)cc1)Nc1ccc([N+](=O)[O-])cc1 | 101

Row | Structure (SMILES) | inhibition [%]
21 | Cc1ccc(NC(=O)c2cc(C(=O)c3cc(Cl)ccc3O)cn(-c3ccc(C)cc3)c2=O)cc1 | 65.5
22 | COc1ccc2c(c1)c(C(C)=O)c(C)n2-c1ccc(C(C)=O)cc1 | 89.8
23 | COc1ccccc1Cn1c(=O)c2ccccc2n2c(Sc3ncnc4sccc34)nnc12 | 101
24 | COc1ccc(N=Cc2cc3c(cc2O)OC(N)=C(C#N)C3c2ccccc2)cc1 (stereo not given) | 76.8
25 | O=C1N(c2ccccc2C(F)(F)F)O[C@@]1(c1ccccc1)C1CCCCC1 | 99.3
26 | CN(C)c1ccc(C(C(=O)NC2CCCCC2)N(Cc2ccco2)C(=O)c2snc(C(N)=O)c2N)cc1 (stereo not given) | 105
27 | COc1ccc2[nH]c3c(c2c1)CCN1C(=O)C(CC(=O)NCCC2=CCCCC2)C[C@H](C(=O)N2CCCCC2)[C@@]31CCc1ccccc1 (stereo not given in full) | 104
28 | COc1ccc(-c2csc3ncnc(NCCN4CCOCC4)c23)cc1 | 112
29 | CS(=O)(=O)Nc1cccc(-c2cc(NC=O)c3ncc(-c4ccc(F)cc4)n3c2)c1 | 84
30 | O=C(NC1CCCC(C(F)(F)F)C1)c1ccc([N+](=O)[O-])o1 (stereo not given) | 97.5
31 | C=C1C(=O)OC2CC1C(O)CC(C)=CCCC(C)=CC(O)CC2C (stereo not given) | 103
32 | O=C(CN1C(=O)CCC1=O)Nc1nc(-c2nc3ccccc3s2)cs1 | 84.7
33 | Cc1ccc(C)c(S(=O)(=O)N(C(=O)c2ccncc2)c2ccc(OC(=O)c3ccncc3)cc2)c1 | 104
34 | Cc1nnc(Sc2nc3ccccc3o2)c2ccccc12 | 98.3
35 | O=C(NCCc1ccc(F)cc1)c1coc(=O)c(Br)c1 | 82
36 | CC(=O)c1ccc(Nc2ncnc3ccc(Br)cc23)cc1 | 91.3
37 | O=C(OC1CCOC1=O)c1ccccc1C(=O)c1ccc(Cl)c([N+](=O)[O-])c1 (stereo not given) | 98.5
38 | Cc1ccccc1C(=O)N1CCN(c2ccc(NC(=O)CSc3ccc(Cl)cc3)cc2)CC1 | 77.6
39 | CCSc1nsc(NC(=O)Nc2cccc(OC)c2)n1 | 102
40 | O=S1(=O)CCC(NC(=S)SCCOc2ccccc2)C1 (stereo not given) | 99.3

Assay: as above
Conditions: CF bronchial epithelial cells, PAF-induced NFkB reporter inhibition, with PAF, run 2; at 79 µM (top of the series) unless noted

Row | Structure (SMILES) | inhibition
41 | O=C(O)/C=C/c1ccc2c(-c3ccccc3)onc2c1 | 105%
42 | Cc1ccc2c(c1)C(=O)C(=O)N2Cc1ccc(Br)cc1 | 113%
43 | O=C(NNc1ccccc1Br)C(O)(c1cccc(C(F)(F)F)c1)c1cccc(C(F)(F)F)c1 | 104%
44 | Cn1c(Sc2ccc(Cl)cc2)c(C=O)c2ccccc21 | 107%
45 | COCCNc1nc(Oc2cncc(Cl)c2)c2sccc2n1 | 115%
46 | COc1ccc(OC)c(-c2nnc3n2N=C(c2ccc(OC)c(OC4CCOC4)c2)CS3)c1 (stereo not given) | 107%
47 | Brc1ccc2ncnc(NCc3ccccc3)c2c1 | 104%
48 | Cc1c([N+](=O)[O-])c2ccc(O)cc2n1-c1ccccc1 | 94.8%
49 | Cc1ccc(CCC(=O)Nc2ncc(Cc3cccc(Cl)c3Cl)s2)o1 | 112%
50 | CC(=O)Oc1ccc(N(C(C)=O)S(=O)(=O)c2ccc(Cl)cc2)c2ccccc12 | 108%
51 | CC(C)CNC(=O)c1coc(=O)c(Br)c1 | 63.6%
52 | CC(=O)Oc1c(Br)cc(N(C(C)=O)S(=O)(=O)c2ccccc2)c2ccccc12 | 88.1%
53 | COC(=O)N1C(=O)[C@@](c2ccc(OC)cc2)(C(C)C)N1C(=O)OC | 102%
54 | COc1ccc(-c2oc3ccc(-c4ccc5c(c4)OCO5)cc3c2C#CC2(O)CCCCC2)cc1 | 91.6%
55 | COCCN1Cc2cccc(C(=O)Nc3cccc(-c4nc5ccccc5[nH]4)c3)c2C1=O | 114%
56 | CC(C)(C)c1nc(NC(=O)Nc2ccccc2)sc1Br | 103%
57 | CC(C)c1ccccc1NC(=O)COC(=O)c1c2c(nc3ccccc13)CCN(Cc1ccccc1)C2 | 90.6%
58 | CC[C@H](CO)Nc1nc(Nc2cccc(Cl)c2)c2ncn(C(C)C)c2n1 | 108%
59 | CCCCN(c1ccccc1)c1ncnc(N)c1[N+](=O)[O-] | 101%
60 | O=C(Nc1ccc(Oc2ccc(NC(=O)Nc3ccc([N+](=O)[O-])cc3)cc2)cc1)Nc1ccc([N+](=O)[O-])cc1 | 114%

Row | Structure (SMILES) | inhibition
61 | Cc1ccc(NC(=O)c2cc(C(=O)c3cc(Cl)ccc3O)cn(-c3ccc(C)cc3)c2=O)cc1 | 96.9%
62 | COc1ccc2c(c1)c(C(C)=O)c(C)n2-c1ccc(C(C)=O)cc1 | 101%
63 | COc1ccccc1Cn1c(=O)c2ccccc2n2c(Sc3ncnc4sccc34)nnc12 | 113%
64 | COc1ccc(N=Cc2cc3c(cc2O)OC(N)=C(C#N)C3c2ccccc2)cc1 (stereo not given) | 47.7%
65 | O=C1N(c2ccccc2C(F)(F)F)O[C@@]1(c1ccccc1)C1CCCCC1 | 105%
66 | CN(C)c1ccc(C(C(=O)NC2CCCCC2)N(Cc2ccco2)C(=O)c2snc(C(N)=O)c2N)cc1 (stereo not given) | 102%
67 | COc1ccc2[nH]c3c(c2c1)CCN1C(=O)C(CC(=O)NCCC2=CCCCC2)C[C@H](C(=O)N2CCCCC2)[C@@]31CCc1ccccc1 (stereo not given in full) | 40.2% [at 39.5 µM]
68 | COc1ccc(-c2csc3ncnc(NCCN4CCOCC4)c23)cc1 | 100%
69 | CS(=O)(=O)Nc1cccc(-c2cc(NC=O)c3ncc(-c4ccc(F)cc4)n3c2)c1 | 88.3%
70 | O=C(NC1CCCC(C(F)(F)F)C1)c1ccc([N+](=O)[O-])o1 (stereo not given) | 103%
71 | C=C1C(=O)OC2CC1C(O)CC(C)=CCCC(C)=CC(O)CC2C (stereo not given) | 110%
72 | O=C(CN1C(=O)CCC1=O)Nc1nc(-c2nc3ccccc3s2)cs1 | 85.9%
73 | Cc1ccc(C)c(S(=O)(=O)N(C(=O)c2ccncc2)c2ccc(OC(=O)c3ccncc3)cc2)c1 | 118%
74 | Cc1nnc(Sc2nc3ccccc3o2)c2ccccc12 | 107%
75 | O=C(NCCc1ccc(F)cc1)c1coc(=O)c(Br)c1 | 83.4%
76 | CC(=O)c1ccc(Nc2ncnc3ccc(Br)cc23)cc1 | 98.4%
77 | O=C(OC1CCOC1=O)c1ccccc1C(=O)c1ccc(Cl)c([N+](=O)[O-])c1 (stereo not given) | 105%
78 | Cc1ccccc1C(=O)N1CCN(c2ccc(NC(=O)CSc3ccc(Cl)cc3)cc2)CC1 | 71.9%
79 | CCSc1nsc(NC(=O)Nc2cccc(OC)c2)n1 | 113%
80 | O=S1(=O)CCC(NC(=S)SCCOc2ccccc2)C1 (stereo not given) | 108%
